From PubChem BioAssay
HT1080NT lethal: kills 2HG-producing HT-1080-NT fibrosarcoma cells; 1.6% of 360,000 active; AID 686970; Potency, µM (titrated, usually from 46.1 µM), without a hit: at the top dose activity, negative = less viability, usual class: cytotoxic; HT-1080-NT fibrosarcoma viability, CellTiter-Glo ATP luminescence, 48 h;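 also: NT is the 2HG producing partner of a matched IDH1 knockdown line; 0% = DMSO-treated cells and -100% = media-only wells without cells; nearly all actives have a fitted effect of over 55% in size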
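Fibrosarcoma NT cells, 750 per well in 5% FBS RPMI, were exposed to compound for 48 hours. Viability: CellTiter-Glo luminescence.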
HT1080 IDH1KD tx: kills HT-1080 cells with IDH1 knockdown; HT-1080 IDH1 knockdown viability, ATP luminescence, 48 h; Potency, µM (highest dose often 46.1 µM), for the others: top-dose activity, negative = toxicity, actives largely listed as cytotoxic; 2% of 360,000 active; AID 686971;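 also: 0% = DMSO wells and -100% = cell-free medium wells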
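CellTiter-Glo luminescence after 48 h compound exposure at 37 degrees C of IDH1-knockdown HT-1080 cells in 5% FBS RPMI. %Activity scaled between DMSO wells and cell-free media wells, with curves fitted and assigned curve classes.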
TDP1 cell noCPT: qHTS for Inhibitors of human tyrosyl-DNA phosphodiesterase 1 (TDP1): qHTS in cells in absence of CPT. DT40 Tdp1-/- hTDP1 cells, no CPT, ATP luminescence, 48 h. Potency, µM (highest dose often 46.2 µM), without a hit: top-dose activity change, negative = growth inhibition, hits mostly inhibitors. 15% of 420,000 active. AID 686978, 2013; also: % is scaled to controls: 0 for no effect and ±100 for the full control effect; nearly all actives have a fitted effect of over 55% in size
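Stably hTDP1-transfected Tdp1-null chicken DT40 cells were treated with library compounds minus camptothecin and grown for at least 48 hr at 37 °C, after which cellular ATP was quantified by luminescence.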
TDP1 cell CPT: growth inhibition of DT40 Tdp1-/-;hTDP1 cells with camptothecin (screen for TDP1 inhibitors); chicken DT40 Tdp1-/-;hTDP1 cells + 20 nM CPT, ATP luminescence, 48 h; 12% of 420,000 active; Potency, µM (highest dose often 46.2 µM), without a hit: top-dose activity change, negative = growth inhibition, usual class: inhibitors; AID 686979; also: % is scaled to controls: 0 for no effect and ±100 for the full control effect; nearly all actives have a fitted effect of over 55% in size
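Chicken DT40 Tdp1-/- cells complemented with human TDP1, 400 cells/well, exposed to compounds plus 20 nM camptothecin for at least 48 h at 37 C; viability read as ATP content by CellTiter-Glo luminescence.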
TGFb inhibitor: blocks TGF-b signaling | AID 588855 | Potency, µM (series often up to 46.1 µM), without a hit: at the highest dose activity, negative = inhibition, hits mostly inhibitors | 1.2% of 410,000 active | HepG2 CAGA-GFP TGF-b/SMAD3 reporter, GFP fluorescence, 18 h; TGF-beta stimulated, 500 pg/mL final; also: % is scaled to controls: 0 for no effect and ±100 for the full control effect; nearly all actives have a fitted effect of over 65% in size
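GFP signal (ex488/em500-530) from TGF-beta-stimulated HEPG2 CAGA-GFP cells, 500 pg/mL final, 18 h at 37 degrees C in DMEM plus 1% FBS, normalized to unstimulated and DMSO-stimulated controls.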
HepG2 tox: kills HepG2 cells in TGF-b inhibitor counter-screen. Potency, µM (titrated, usually from 46.1 µM), without a hit: at the highest dose activity change, negative = cytotoxicity, hits mostly cytotoxic. 0.76% of 410,000 active. HepG2 CAGA-GFP viability, ATP luminescence, 18 h
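CellTiter-Glo luminescence gave cytotoxicity after 18 hours at 37 degrees C. The cells were HepG2 CAGA-GFP in 1% FBS DMEM, stimulated with 500 pg/mL TGF-beta after compound addition. %Activity was normalised to no-cell wells (complete cell-killing) and DMSO (no toxicity), and curves were fitted and classified.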
The depositor's hits bear a star; ? = inconclusive; / = no result shown; ! = a repeat was not active; [ ] = remark or other dose. Only some compounds are listed: those with a hit (about 17% of all), similar ones and a draw of the others. Calls follow the shape of the dose curve; as a rule, active = well fitted curve in the direction sought with a large enough effect; inconclusive = small, poorly fitted or top-dose-only effect, or another doubt; inactive = no such curve, though single readings can be large; an effect the other way counts as inactive or inconclusive. Potency is read from the fitted curve at half-maximal effect.

SMILES	HT1080NT lethal	HT1080 IDH1KD tx	TDP1 cell noCPT	TDP1 cell CPT	TGFb inhibitor	HepG2 tox
CCNC(=O)C1(C)CCCN(Cc2cccc(Oc3ccccc3)c2)C1 (stereo not drawn)	9%	-4%	21µM*	18µM*	-23%	-42%
Cn1c(C(=O)NCc2cccc(F)c2)cc2cc(S(=O)(=O)N3CCCCC3)ccc21	/	/	23µM*	?	?	-1%
O=C(CSc1nnc(SCc2ccccc2)s1)N/N=C/C=C\c1ccco1	-1%	-2%	?	?	-17%	-17%
Cc1cc(C(=O)N(C2CCCCC2)C2CCCCC2)no1	0%	-21%	8.2µM*	13µM*	?	-1%
CCCCNC(=S)N1CCN(c2nc3ccccc3s2)CC1	-23%	-1%	?	?	-9%	-24%
CCN1CCN(C(=O)C(C)Oc2ccc(S(=O)(=O)N3CCCC3)cc2C(N)=O)CC1 (stereo not drawn)	-1%[9.24 µM]	11%	0%	0%	6%	5%
COc1ccc(-n2c(=O)cnc3cnc(N(C)C)nc32)cc1	/	/	?	23µM*	/	/
CC1CCc2sc3ncnc(N4CCN(C)CC4)c3c2C1 (stereo not drawn)	-21%	-17%	?	?	-30%	9%
CCn1c(=O)c2sccc2n(Cc2ccc(C)cc2)c1=O	5%	5%	-22%	-20%	2%	-3%
CC1(C(=O)Nc2cnc3ccccc3c2)CCN1C(=O)CC(c1ccccc1)c1ccccc1 (stereo not drawn)	3%	1%	16µM*	?	?	-33%
O=C(CCc1nc2ccccc2c(=O)[nH]1)Nc1ccccc1N1CCCCC1	-9%	4%	?	?	-5%	8%
CCCCNC(=O)C1(C)CCCCN1C(=O)c1ccc(OC)c(C(F)(F)F)c1 (stereo not drawn)	21%	10%	?	?	-7%	-10%
CCOc1ccc(CCNC(=O)C2CCCN(C(=O)N(C)C)C2)cc1OCC (stereo not drawn)	7%	10%	0%	-11%	28%	-2%
CCCCCCCC(=O)Nc1cc(C(=O)NCCC)ccc1N1CCC2(CC1)CC(c1ccccc1)=NO2	2%	6%	12µM*	?	2%	-4%
CCc1cc(-c2nnn(CCC3COCCO3)c2CC)ccc1-c1cn(Cc2ccccc2)nn1 (stereo not drawn)	-6%	-28%	21µM*	16µM*	?	-33%
CCOC(=O)COc1cccc2c(=O)n(CC(=O)NCCc3ccccc3)ccc12	0%	-1%	-3%	-16%	1%	-46%
O=C(NC12CC3CC(CC(C3)C1)C2)N1CCN(S(=O)(=O)c2ccc(Cl)cc2)CC1	-7%	-3%	23µM*	18µM*	0%	5%
Cc1ccc(-c2csc(NC(=O)c3ccccc3F)c2C(=O)O)cc1	-28%	-9%	21µM*	?	2%	-21%
CC(=O)c1cccc(NS(=O)(=O)c2ccc3[nH]c4c(c3c2)CCCCCC4)c1	/	/	21µM*	?	?	-82%
Cc1ccccc1NC(=O)c1ccc2c(c1)c(C)c(C)n2Cc1ccccc1	/	/	4.1µM*	7.3µM*	?	-15%
O=C(O)c1cc(N2C(=O)C=CC2=O)cc(N2C(=O)C=CC2=O)c1	11%	14%	0%	-2%	10%	14%
O=C(CCNC(=O)c1ccccc1)NCCc1ccc(Cl)cc1	-2%	-1%	-12%	-25%	8%	0%
CC(C)n1cnc2c(NCc3ccccc3)cc(Cc3ccc(F)cc3)cc21	-27%	?	?	?	?	-88%
O=C(COc1ccc(Cl)cc1)Nc1nnc(-c2ccc3c(c2)CCCC3)o1	19%	9%	5.8µM*	-4%	-15%	-25%
CS(=O)(=O)N1CCN(c2ccc([N+](=O)[O-])c(NCc3cccnc3)c2)CC1	-2%	-3%	?	-11%	-1%	-4%
SMILES	HT1080NT lethal	HT1080 IDH1KD tx	TDP1 cell noCPT	TDP1 cell CPT	TGFb inhibitor	HepG2 tox
Cc1cc(O)c2c(c1)O[C@@]1(C)CC[C@H]3C(C)(C)CCCC34CO[C@@H]2[C@H]41 (stereo partly drawn)	/	/	17µM*	?	/	/
Cc1cc(C)c(C#N)c(Sc2ccc(N)cc2)n1	-4%	1%	-13%	-23%	-1%	-13%
COCCNC(=S)N1CCN(c2ccc(Cl)cc2)CC1	-2%	0%	-40%	-26%	5%	2%
Cc1nn(-c2ccccc2)c2nc(C3CC3)cc(C(=O)Nc3ccc(F)cc3)c12	/	/	21µM*	16µM*	3%	-20%
COc1cccc(N2CCN(C(=O)c3cccn3-c3nnc(N4CCCCC4)s3)CC2)c1	/	/	?	15µM*	0%	3%
CSc1cccc(NC(=O)C2CCN(S(=O)(=O)c3ccc(F)cc3)CC2)c1	-28%	?	21µM*	?	-28%	-41%
CC(C)Cc1ccc(-c2cc3nc(NCCCn4ccnc4)ccn3n2)cc1	16µM*	?	?	?	?	-52%
Cc1nn(CC(=O)N2CCN(c3ccccc3)CC2)c(=O)c2cc3cc(F)ccc3n12	/	/	-1%	19%	-7%	7%
CCOc1cc(/C=C/c2ccc3cccc([N+](=O)[O-])c3n2)cc(Cl)c1O	-4%	-6%	?	?	?	-11%
Cc1noc(C)c1COc1ccc(C(=O)N2CCN(S(=O)(=O)c3ccccc3)CC2)cc1	-3%	0%	?	?	11%	-5%
COCCNC(=S)Nc1ccc2nc(N3CCN(C)CC3)cc(C)c2c1	0%	-3%	?	-12%	2%	-7%
C=CCN1C(=O)C2(NC(=O)c3ccccc3N2)c2ccccc21 (stereo not drawn)	?	?	?	18µM*	-4%	1%
CC(=O)Oc1ccc2ccc3ccc(C(C)=O)cc3c2c1	-23%	?	18µM*	?	-12%	-13%
COc1ccc(NC(=O)c2sc3ncnc(N4CCN(c5ccccn5)CC4)c3c2C)cc1Cl	-10%	1%	5.8µM*	21µM*	?	6%
Cc1ccccc1Cn1cc(CCC(=O)NC(C)c2ccccc2)c2ccccc21 (stereo not drawn)	/	/	23µM*	13µM*	?	-35%
CC(=O)N(CC(O)CO)c1c(I)c(C(=O)NCCO)c(I)c(C(=O)NCC(O)CO)c1I (stereo not drawn)	/	/	4%	-7%	/	/
C[C@@H]1CCC2[C@@H](C)[C@@H](O)O[C@@H]3O[C@@]4(C)CC[C@@H]1[C@@]23OO4 (stereo partly drawn)	/	/	0.094µM*	0.041µM*	/	/
O=C(O)C1CCCN1 (stereo not drawn)	/	/	4%	7%	/	/
Clc1ccc(Cl)c(OCCCCN2CCNCC2)c1	?	?	?	5.8µM*	?	-47%
